PKM2 act: qHTS Assay for Activators of Human Muscle isoform 2 Pyruvate Kinase | purified PKM2, Kinase-Glo ATP luminescence, activation; response scale: 0% is enzyme alone, no compound | Pyruvate kinase PKM (Homo sapiens), P14618 | Potency, µM (highest dose often 57.5 µM), without a hit: at the highest dose activation, actives largely listed as activators | 260,000 tested, 0.34% active; also: potency is read from the fitted curve at half-maximal effect; % is scaled to controls: 0 for no effect and ±100 for the full control effect; nearly all actives have a fitted effect of over 55% in size
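Purified hPK-M2 (>95%) run at intermediate activity with 0.1 mM ADP and 0.5 mM PEP in 50 mM imidazole pH 7.2, KCl, MgCl2; 1 h room temperature. ATP formed read by Kinase-Glo luminescence; normalized to uninhibited and no-enzyme controls.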
Integrin act MD: qHTS for Activators of Integrin-Mediated Alleviation for Muscular Dystrophy. Potency, µM (doses to about 38.3 µM), inactives show at the top dose activation, usual class: activators. alpha7betagal myoblasts, beta-gal FDG fluorescence, 48 h. 350,000 tested, 0.064% active;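 also: potency is read from the fitted curve at half-maximal effect; 100% = response of the positive control SU9516; nearly all actives have a fitted effect of over 60% in size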
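Alpha7betagal+/- myoblasts (passage 13) were plated 16-24 hr, then exposed to compounds (1:260 dilution of DMSO stock) for 48 hours at 37C. After MPER lysis, β-galactosidase reporter activity was read as FDG fluorescence (ex 480/em 540) after 30 minutes.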
ClpP mod: qHTS Assay for Activators of ClpP; 340,000 tested, 1.9% active; AID 651965, 2013; Potency, µM (titrated, usually from 57.5 µM), for the others: top-dose activity change, negative = active; purified B. subtilis ClpP, FRET peptide cleavage, 20 min; ATP-dependent Clp protease proteolytic subunit (Bacillus subtilis (strain 168)), P80244; active = well fitted falling curve with a large enough effect; also: potency is read from the fitted curve at half-maximal effect; the source files actives as falling curves though it sought activators and does not explain the sign; nearly all actives have a fitted effect of over 65% in size
Target sequence (P80244 whole entry, looked up): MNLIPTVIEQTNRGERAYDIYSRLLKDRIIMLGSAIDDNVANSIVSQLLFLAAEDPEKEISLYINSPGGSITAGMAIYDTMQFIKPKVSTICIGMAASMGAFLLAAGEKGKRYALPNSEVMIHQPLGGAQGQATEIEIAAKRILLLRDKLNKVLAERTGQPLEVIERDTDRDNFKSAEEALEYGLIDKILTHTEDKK
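Purified B. subtilis ClpP, 10 microg/mL final in Tris/HCl pH8 with KCl, BSA, glycerol and Tween-20, cleaved an Abz/nitrotyrosine-quenched decapeptide. Fluorescence (ex 320, em 430) was read at 0 and 20 min at room temperature. Delta was normalized to 5.8 microM ADEP and DMSO/no-enzyme controls.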
IL2 activator: qHTS of IL-2 Activators; IL-2 activation reporter assay, cell-based qHTS; stimulated with anti-CD3/CD4/CD28 beads; in transgenic mouse T cells; activation, % (series mostly up to about 46 µM); 360,000 tested, 0.065% active; in the data active = activation above about 50%; also: 0% is about no effect
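Screening format: compound pinned onto unstimulated transgenic mouse T cells, 60 min incubation, then anti-CD3/anti-CD4/anti-CD28 bead stimulation for 18 hours at 37 degrees C, followed by EGFP and DsRed detection.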
Pin1 inh: qHTS Assay to Find Inhibitors of Pin1 | Peptidyl-prolyl cis-trans isomerase NIMA-interacting 1 (Homo sapiens), Q13526 | Pin1 FP peptide displacement, HiFluor488, 10 min | Potency, µM (doses to about 115 µM), for the others: top-dose activity, negative = inhibition, most hits filed as inhibitors | 390,000 tested, 0.009% active | AID 504891, 2011; active = well fitted inhibition curve with a large enough effect in the polarisation, with a control signal flat, not every such curve was filed as active; the % refers to the polarisation; also: potency is read from the fitted curve at half-maximal effect; % is scaled to controls: 0 for no effect and ±100 for the full control effect
Target sequence (Q13526 whole entry, looked up): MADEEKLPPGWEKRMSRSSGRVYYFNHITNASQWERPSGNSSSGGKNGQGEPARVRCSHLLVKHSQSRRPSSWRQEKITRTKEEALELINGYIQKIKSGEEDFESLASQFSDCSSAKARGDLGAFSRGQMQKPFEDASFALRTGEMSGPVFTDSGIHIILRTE
USP2a inh: qHTS Assay for Inhibitors of Ubiquitin-specific Protease USP2a Using CHOP2 as the Reporter; Ubiquitin carboxyl-terminal hydrolase 2 (Homo sapiens), O75604; USP2 core, Ub-CHOP2 coupled fluorogenic reporter, 485/531; Potency, µM (titrated, usually from 38.3 µM), for the others: at the highest dose activity change, negative = inhibition, actives largely listed as inhibitors; 330,000 tested, 0.01% active; AID 463254, 2010;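 also: potency is read from the fitted curve at half-maximal effect; plate controls were DMSO wells for no effect and full inhibition by NEM control for full effect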
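Deubiquitinase activity read as fluorescence (485/531 nm) after Ub-CHOP2 cleavage activates the enterokinase reporter on its substrate; USP2 core 10nM, Ub-CHOP2 and substrate 25nM each, 30min compound preincubation then 60min RT; data normalized to NEM, curves fitted.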
* hit, by the source's call; ! = a repeat was not active; [ ] = dose if it differs, or a comment. This is a sample that favours compounds with a hit; in the whole collection about 1.9% have one here. Unless noted, calls follow the shape of the dose curve; as a rule, active = well fitted curve in the direction sought with a large enough effect; inconclusive = small, poorly fitted or top-dose-only effect, or another doubt; inactive = no such curve, though single readings can be large; an effect the other way counts as inactive or inconclusive.

`Cc1ccc(S(=O)(=O)N2CCN(c3nc(-c4cccs4)nc4nc[nH]c34)CC2)cc1` gave ClpP mod inconclusive and Pin1 inh 3%.
Cc1cc(SCC(=O)NC2(C#N)CCCCC2)nc2c(C)cccc12 was read as Integrin act MD -9%, ClpP mod 32µM*, IL2 activator -2, Pin1 inh 4% and USP2a inh 3%.
Screening N=c1c(C(=O)NCc2ccccc2)cc2c(=O)n3ccccc3nc2n1CCCN1CCOCC1 returned PKM2 act -1%, Integrin act MD -23%, ClpP mod 3.2µM*, IL2 activator 0, Pin1 inh inconclusive and USP2a inh -2%.
O=C(NCc1ccccc1)c1nccnc1CO was read as Integrin act MD -14%, ClpP mod 16µM*, IL2 activator -1, Pin1 inh 1% and USP2a inh 1%.
CC1CCCC(NC(=O)COC(=O)CCC(=O)c2ccc(F)cc2)C1C (stereo not given) was read as Integrin act MD 27%, ClpP mod 2.5µM*, IL2 activator -2, Pin1 inh -8% and USP2a inh 2%.
`O=Cc1c(Cl)nc2ccccn12` gave PKM2 act 3%, Integrin act MD 10%, IL2 activator -1, Pin1 inh 5% and USP2a inh -1%.
CCc1ccc2oc(-c3ccc(C)c(NC(=O)COc4ccc(Cl)cc4)c3)nc2c1 was read as ClpP mod 4%.
`CC(C)(C)NC(=O)Nc1ccc2nccnc2c1` gave PKM2 act -6%, Integrin act MD -4%, ClpP mod 20µM*, IL2 activator -2, Pin1 inh -1% and USP2a inh -8%.
Screening COc1ccc(C2C=C3CN(C(=O)OC(C)(C)C)S(=O)(=O)C3CC2OC(=O)c2cccc(C)c2)cc1 (stereo not given) returned Pin1 inh -3%.
CCN1CC=C2C(C#N)=C(N)C(C#N)(C#N)C(c3cc(Cl)ccc3Cl)C2C1 (stereo not given) was read as PKM2 act -1%, Integrin act MD -45%, ClpP mod 22µM*, IL2 activator 0, Pin1 inh inconclusive and USP2a inh 12%.
`COCCSc1ccccc1C(=O)Nc1cc(C)on1` gave PKM2 act 32µM*, Integrin act MD 2%, ClpP mod 0%, IL2 activator -4, Pin1 inh -5% and USP2a inh -2%.
`O=C(CN1C(=O)c2cccc3cccc1c23)NCc1ccc2c(c1)OCO2` gave PKM2 act 2%, Integrin act MD -31%[7.66 µM], ClpP mod -5%, IL2 activator 0, Pin1 inh 35% and USP2a inh 2%.
For O=C(O)c1cc(O)c2c(c1)[C@H]([C@H]1c3cc(C(=O)O)cc(O)c3C(=O)c3c(O[C@@H]4O[C@H](CO)[C@@H](O)[C@H](O)[C@H]4O)cccc31)c1cccc(OC3O[C@H](CO)[C@@H](O)[C@H](O)[C@H]3O)c1C2=O (stereo not given in full) the results were ClpP mod -11%, IL2 activator 0, Pin1 inh 0.71µM* and USP2a inh inconclusive.
`Cc1ccc(C)c(N2CCN(C(=O)Cn3ncc4ccsc4c3=O)CC2)c1` gave ClpP mod -1% and Pin1 inh 5%.
